Measured values reported in PubChem BioAssay AID504326 (The Scripps Research Institute Molecular Screening Center, 2011).
In all, about 340,000 compounds went through this assay and about 990 (0.29%) were called active. What follows is part of a selection rich in actives, with near analogues and random picks from the rest. Unmarked numbers belong to inactive results. Cut-off read from the data, not from the text of the source: active = activation above about 18%; inactive = the rest.

What follows are compounds tested against Mu-type opioid receptor (Homo sapiens) + Delta-type opioid receptor (Homo sapiens) (UniProt P35372+P41143) (assay: agonists of OPRM1-OPRD1 heterodimerization, primary screen, cell-based, luminescence (AID 504326;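 note: 0% = vehicle-treated cells and 100% = reference agonist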)). Details: cells, at 9.3 µM, active compounds read high.
Mu-type opioid receptor (Homo sapiens) + Delta-type opioid receptor (Homo sapiens), sequence (P35372 whole entry, looked up): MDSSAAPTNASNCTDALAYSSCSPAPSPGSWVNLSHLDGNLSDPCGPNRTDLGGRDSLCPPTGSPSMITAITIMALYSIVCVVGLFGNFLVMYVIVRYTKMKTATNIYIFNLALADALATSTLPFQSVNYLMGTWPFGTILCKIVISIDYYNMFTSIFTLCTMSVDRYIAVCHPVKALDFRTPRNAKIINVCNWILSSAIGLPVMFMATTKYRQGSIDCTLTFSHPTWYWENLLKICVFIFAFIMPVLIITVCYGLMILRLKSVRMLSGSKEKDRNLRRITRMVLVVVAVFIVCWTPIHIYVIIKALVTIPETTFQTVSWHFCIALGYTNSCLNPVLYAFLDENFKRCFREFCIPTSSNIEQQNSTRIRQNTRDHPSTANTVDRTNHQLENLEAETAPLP
Mu-type opioid receptor (Homo sapiens) + Delta-type opioid receptor (Homo sapiens), sequence (P41143 whole entry, looked up): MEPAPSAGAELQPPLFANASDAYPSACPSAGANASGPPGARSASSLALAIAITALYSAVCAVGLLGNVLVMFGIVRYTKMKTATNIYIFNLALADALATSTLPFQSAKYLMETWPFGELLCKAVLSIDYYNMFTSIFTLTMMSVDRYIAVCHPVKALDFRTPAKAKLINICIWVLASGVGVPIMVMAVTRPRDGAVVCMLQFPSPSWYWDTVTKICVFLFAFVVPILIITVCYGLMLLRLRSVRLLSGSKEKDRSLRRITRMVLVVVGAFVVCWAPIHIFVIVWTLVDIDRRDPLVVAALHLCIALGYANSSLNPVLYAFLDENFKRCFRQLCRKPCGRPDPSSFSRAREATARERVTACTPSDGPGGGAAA

| SMILES | activation |
| --- | --- |
| CCOC(=O)C1(c2ccccc2)CCN(CC(O)c2ccc(NC(C)=O)cc2)CC1 (stereo not given) | 3.27% |
| NC(=O)Cn1cc(C(=O)c2ccccc2F)c2ccccc21 | -3.05% |
| CCC1(C)CC(CCNCc2ccc(N(C)C)cc2)(c2ccc(F)cc2)CCO1 (stereo not given) | 125% (active) |
| c1cc2c(cc1C1OCC3C(c4ccc5c(c4)OCO5)OCC13)OCO2 (stereo not given) | 1.03% |
| Cn1c(O)c(C=NCCCC(=O)O)c(=O)n(C)c1=O | -1.29% |
| COc1ccc(C2NCc3ccc4c(c3-n3cccc32)OCO4)cc1OC (stereo not given) | -3.63% |
| CCOP(=O)(OCC)C(NC(=O)NC)C(N)=O (stereo not given) | -3.11% |
| COc1cc2nc(N3CCN(C(=O)[C@@H]4CCCO4)CC3)nc(N)c2cc1OC | -0.16% |
| CCCCC(=O)N/N=C/c1c(O)n(CC)c(=S)n(CC)c1=O | 0.54% |
| CC(=O)OC1C2(CC3N4C(=O)C5(CO)SSC4(CC31O)C(=O)N5C)OC(C)C(C)(C)C2=O (stereo not given) | -23.2% |
| CCOC(=O)C1(Cc2ccc(Cl)cc2)CCN(C(C)CCn2cccn2)CC1 (stereo not given) | 0.28% |
| c1ccc2sc(C3CCCNC3)nc2c1 (stereo not given) | -2.28% |
| C[C@]12CCC3C(CC[C@H]4C[C@@H](O)CC[C@]34C)C1CC[C@@H]2O (stereo not given in full) | -1.31% |
| O=C1NC(=O)C(CCOc2ccccc2)(CCc2ccccc2)C(=O)N1 | -1.87% |
| COC(=O)C1=C(c2c(C)noc2C)C[C@@H]2CC[C@H]1N2C(=O)NCc1ccc2c(c1)OCO2 | -2.32% |
| C[C@]12CCC3C(CC[C@H]4C[C@@H](O)CC[C@]34C)C1C[C@@H](O)[C@H]2O (stereo not given in full) | -2.9% |
| CC1(C)C(c2ccccc2)=NC(c2cccnc2)=[N+]1[O-] | -4.09% |
| COC1C(O)C(C)OC(OC2CCC3(C=O)C(CCC4C3CCC3(C)C(C5=CC(=O)OC5)CCC43O)C2)C1O (stereo not given) | 82.9% (active) |
| CCOC(=O)C1(CCc2ccccc2)CCN(Cc2ccco2)CC1 | 23.8% (active) |
| C[C@]12CC[C@H](O)C[C@H]1CC[C@@H]1C2CC[C@]2(C)[C@@H](C3=CC(=O)OC3)[C@@H](O)C[C@]12O (stereo not given in full) | 62.4% (active) |
